Compound activity from PubChem.
HCV inhibitor: blocks hepatitis C virus; Huh7.5.1 HCVcc-Cre infection, luciferase reporter, 44 h; Potency, µM (titrated, usually from 41.8 µM), inactives show at the top dose activity change, negative = inhibition, usual class: inhibitors; 340,000 compounds, 3.4% hits; AID 651820; active means well fitted inhibition curve with a large enough effect; inconclusive means small, poorly fitted or top-dose-only effect, or another doubt; inactive means no such curve, though single readings can be large or run the other way; further: potency means the concentration at half of the fitted maximal effect
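Reporter virus HCVcc-Cre (~0.5 moi) infects cells exposed to compound; seeding density 1,000 cells/well with 4 h settling beforehand. Luminescence, 15 sec read, taken 44 h post-infection following a 15 min RT substrate incubation.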
Marburg entry inh: inhibitors of Marburg virus binding or cell entry | 300,000 compounds, 1.8% hits | Marburg virus pseudotyped entry inhibition, cell reporter | AID 540276 | Potency, µM (doses to about 37.8 µM), inactives show at the highest dose activity change, negative = inhibition, most hits filed as inhibitors; calls by dose curve; tested in HEK293 cells; further: potency means the concentration at half of the fitted maximal effect
Vaccinia mCherry: inhibitors of vaccinia virus infection (mCherry reporter signal); Vaccinia virus mCherry reporter infection, fluorescence; Potency, µM (top dose mostly 36.5 µM), inactives show top-dose activity change, negative = inhibition, hits mostly inhibitors; 310,000 compounds, 0.63% hits; AID 720579; calls by dose curve; tested in A549 cells; further: potency means the concentration at half of the fitted maximal effect; nearly all actives have a fitted effect of over 35% in size
LASV entry inh: inhibitors of Lassa virus binding or cell entry; Lassa virus pseudotype entry inhibition, cell reporter; Potency, µM (doses to about 37.9 µM), for inactives: top-dose activity change, negative = inhibition, most hits filed as inhibitors; 300,000 compounds, 1.2% hits; AID 540256; calls by dose curve; tested in HEK293 cells; further: potency means the concentration at half of the fitted maximal effect; nearly all actives have a fitted effect of over 50% in size
HCMV antiviral: human cytomegalovirus inhibition | 410,000 compounds, 4.5% hits | HFF cells, HCMV-luciferase reporter, 72 h; active compounds read low | AID 1259415 | activity change, negative = inhibition, % at 57.5 µM; in the data active means activity change below about -60%; inconclusive means no clear call, values can overlap the other calls; inactive means above about -39%
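Cell-based, HFFs, 1000 cells/well, 16 h 37C; cpds in DMSO + HCMV-luc, MOI 1 PFU/cell; 72 h 37C; OneGlo luminescence after 5 min RT; norm. to buffer vs Salinomycin 10uM.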
Vaccinia Venus: vaccinia inhibition (Venus reporter); Vaccinia virus Venus reporter expression, fluorescence; Potency, µM (titrated, usually from 36.5 µM), inactives show top-dose activity change, negative = inhibition, most hits filed as inhibitors; 330,000 compounds, 0.46% hits; AID 720580; calls by dose curve; tested in A549 cells; further: potency means the concentration at half of the fitted maximal effect; nearly all actives have a fitted effect of over 30% in size
Active calls of the source: *; i = inactive; u = inconclusive; x = no result shown; ! = not active in a repeat; [ ] = dose if it differs, or a comment. Sampled rows, rich in hits. Any-hit rate of the full collection: about 7.8%. On the % scale 0 is the no-effect control and ±100 the full control effect.

SMILES	HCV inhibitor	Marburg entry inh	Vaccinia mCherry	LASV entry inh	HCMV antiviral	Vaccinia Venus
Cc1ccc2nc(-c3ccc(NS(=O)(=O)c4ccc(F)cc4)cc3)sc2c1	u	u	-22%	u	-94*	-23%
Cc1cccc2cc(CN(C(=O)c3cccc(Cl)c3)c3ccccc3)c(=O)[nH]c12	x	9%[46.1 µM]	-12%	-1%[46.1 µM]	17	-4%
CCCCCn1c(=O)c(C(=O)NCc2ccncc2)c(O)c2ccccc21	u	u	u	u	-88*	u
COCCN1CCN(C(=O)c2cnn(-c3nccc(-c4ccco4)n3)c2C2CC2)CC1	x	x	2%	x	x	4%
O=C(Nc1ccc2c(c1)CCCN2C(=O)c1ccco1)c1cc([N+](=O)[O-])ccc1Cl	u	u	u	2.5µM*	-6	-6%
O=C(C1CCCN(S(=O)(=O)c2cccc3nsnc23)C1)N1CCN(c2ccccn2)CC1 (centres undefined)	u	u	i	-54%	-65*	-22%
Cc1cccc(NC(=O)/C(C#N)=C/c2cn(CC(=O)NCc3ccco3)c3ccccc23)c1C	-2%	-45%	-18%	-26%	-82*	-28%
CC(=O)c1ccc(N2CCN(C(=O)C3CCN(S(=O)(=O)c4c(C)noc4/C=C/c4ccc(C)cc4)CC3)CC2)cc1	x	x	-22%	-1%[46.1 µM]	-24	-15%
CC(C)(C)C(=O)Nc1nc2cc3c(cc2s1)OCO3	u	x	x	x	-73*	x
O=S(=O)(NC1CCCC1)OCC(Cl)(Cl)Cl	0.32µM*	x	-1%	x	-63*	-20%
O=C(CNC(=O)c1cccs1)c1ccc(Cl)cc1	-1%	u	i	-16%	35	3%
Cc1cccc(-n2c(SCc3cc(=O)n4ccsc4n3)nc3ccccc32)c1	7.9µM*	9%	-23%	22%	-6	-12%
CCn1c(=O)c(C(=O)NNC(=O)c2ccccc2Cl)c(O)c2ccccc21	14µM*	1%[46.1 µM]	-23%	u	u	-7%
CCCc1nn2c(=O)cc(COC(=O)c3ccccc3NC(=O)c3ccc(OCC)cc3)nc2s1	x	x	-2%	9%[46.1 µM]	32	4%
O=C(Nc1ccccc1Cl)c1cc2c(-c3ccccc3)nn(-c3ccccc3)c2s1	x	-4%[46.1 µM]	3%	13%[46.1 µM]	-9	14%
CN(C)c1ccc(/C=N/n2c(C3CCCCC3)n[nH]c2=S)cc1	10%	2.2µM*	-4%	u	-11	-26%
Cc1ccc(NC(=S)NCCSc2ccc(Cl)cc2)c(C)c1	u	-29%	-3%	0%	-84*	-13%
Cc1ccc(C2(CCNS(=O)(=O)c3ccc(C)cc3)CCOC(C(C)C)C2)cc1 (centres undefined)	-9%	6.5µM*	-6%	u	-22	-22%
CCCSc1nnc2n(-c3cccc(C)c3)c(=O)c3c4c(sc3n12)CCCC4	x	25%[46.1 µM]	-17%	-2%[46.1 µM]	-17	0%
Cn1c(N)c(C(=O)Nc2ccc(-c3ccccc3)cc2)sc1=S	u	x	x	x	-76*	x
c1ccc(N2CCN(Cc3ccnc4ccccc34)CC2)cc1	28µM*	u	x	-25%	-83*	x
CCOc1ccc(Cl)cc1-c1cc(C(=O)Nc2cc(OC)c(OC)c(OC)c2)[nH]n1	x	x	-23%	x	-35	-27%
CN(C)CC(C)(C)CNC(=O)c1cnn(-c2ncc3c(n2)-c2ccccc2CC3)c1-c1ccco1	x	x	-3%	x	x	-7%
COc1ccc(-c2cn(Cc3ccc(C(=O)c4ccccc4)cc3)nn2)cc1	-12%[8.37 µM]	x	u	x	-82*	u
COc1cc(-c2cnc3c(NC=O)cc(-c4ccccc4)cn23)cc(OC)c1OC	x	x	-23%	x	u	u
Cc1cccc(C(=O)Nc2cccc(OCc3cc(=O)n4cccc(C)c4n3)c2)c1	x	x	-19%	4%[46.1 µM]	-24	-23%
